High-throughput results as filed in PubChem.
In the library only some 1.9% were active in any assay of this set; here they are far more common.
Bcl-xL primary – Bcl-xL (human) inhibition | Q07817 | GST-Bcl-xL / FITC-Bim BH3 peptide fluorescence polarization | inhibition, % at 10.9 µM | 320,000 compounds, 0.7% hits | AID 2129;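 active = inhibition above the mean of all tested compounds plus 3 SD, cutoff set per campaign, cut at about 30% in these data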;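 also: 0% = DMSO wells and 100% = unlabeled Bim-BH3 peptide competitor; inhibitors lower millipolarization by displacing the labeled peptide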
MEX-5 binding – C. elegans MEX-5 TCR-2 RNA binding activity. AID 1832. Q9XUB2. MEX-5/FITC-TCR2 RNA binding, fluorescence polarization; stronger effect = lower value. activity score (negative = inhibition of binding), % at 10 µM. 300,000 compounds, 0.38% hits;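 active = inhibition past about -25% in most replicates, and total fluorescence under double the plate's negative control median, limit read from the data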;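 also: 0% = DMSO and -100% = 5 µM competing unlabeled TCR2 RNA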
GLD-1 RNA inh – GLD-1-TGE RNA interaction inhibition (C. elegans). AID 2280. Q17339. inhibition, % at 5.96 µM. purified GLD-1 + fluorescein TGE RNA, fluorescence polarization. 320,000 compounds, 0.44% hits;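 active = percent inhibition above a per-plate cutoff, the plate mean of test compounds plus 3 SD, cut at about 30% in these data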;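 also: 0% = DMSO wells with GLD-1 and probe and 100% = wells lacking GLD-1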
Target sequence (Q17339 whole entry, looked up): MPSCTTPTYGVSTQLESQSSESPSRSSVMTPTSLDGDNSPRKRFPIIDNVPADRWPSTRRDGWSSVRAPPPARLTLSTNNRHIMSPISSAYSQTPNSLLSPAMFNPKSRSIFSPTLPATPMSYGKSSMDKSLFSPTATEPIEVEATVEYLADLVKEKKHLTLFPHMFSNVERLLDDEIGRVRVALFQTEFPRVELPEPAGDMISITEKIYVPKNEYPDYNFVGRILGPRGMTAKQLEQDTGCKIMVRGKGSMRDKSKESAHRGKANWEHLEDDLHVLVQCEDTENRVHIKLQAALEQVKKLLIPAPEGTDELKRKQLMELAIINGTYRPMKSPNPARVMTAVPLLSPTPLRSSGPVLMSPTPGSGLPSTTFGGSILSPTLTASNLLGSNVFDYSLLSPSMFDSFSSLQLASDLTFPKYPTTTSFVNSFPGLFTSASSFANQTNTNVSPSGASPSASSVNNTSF
Yeast superoxide – yeast age-related superoxide inhibition as caloric restriction mimetic; S. cerevisiae aged cells, superoxide DHE fluorescence; stronger effect = lower value; superoxide response (% of plate mean), % at 10 µM; 330,000 compounds, 0.18% hits; AID 2690;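 active = superoxide response under a set limit, about three screen SD below normal, cut at about 65% in these data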;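 also: yeast aged for seven days with compound at 30 °C before DHE staining; 100% = average MFI of all compound-treated wells on the plate with controls excluded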
LANA-H2B inh – blocks KSHV LANA binding to histone H2A/H2B. Q9QR71. cell-free LANA-H2A/H2B peptide, fluorescence polarization. inhibition, % (no concentration beside the values). 320,000 compounds, 0.6% hits. AID 2629; in the data active = inhibition mostly above about 10%, no sharp cut-off; inactive = mostly below about 6.7%
MCL1-BIM inh – disrupts human MCL1 binding to BIM-BH3 peptide | Q07820 | GST-MCL1 / FITC-Bim-BH3 fluorescence polarization | 320,000 compounds, 0.68% hits | AID 2057 | inhibition, % at 10.9 µM;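 active = inhibition above the mean inhibition of all tested compounds plus 3 SD, set per campaign, cut at about 40% in these data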;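 also: 0% = DMSO wells and 100% = unlabeled Bim-BH3 peptide control; higher means more loss of mP so more displacement of Bim peptide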
* hit, by the source's call; u = inconclusive; x = not tested or not shown; + = active, no number; ! = not confirmed by another sample.

SMILES	Bcl-xL primary	MEX-5 binding	GLD-1 RNA inh	Yeast superoxide	LANA-H2B inh	MCL1-BIM inh
Cc1nc2ccc(S(=O)(=O)NCC(=O)NCCN3CCCCCC3)cc2s1	41*	0	-7	102	2	42*
COc1cc(/C=C2/N=C(c3ccccc3)OC2=O)c(F)cc1OCc1ccccc1	6	-60*	-1	97	2	30
c1ccc2nc(N3CCCC3)c(N3CCCC3)nc2c1	39*	3	22	77	3	44*
CC(=O)Nc1ccc(/C=N/NC(=O)c2cc(-c3ccco3)nc3ccccc23)cc1	2	-3	3	105	3	0
Cc1nnc(NC(=O)C2CCN(S(=O)(=O)c3ccc(F)c(F)c3)CC2)o1	x	x	0	80	-3	x
CCN(c1ccccc1)S(=O)(=O)c1ccc(C(=O)Nc2nnc(COC)o2)cc1	4	-3	7	93	-1	9
O=C(CSCc1ccc(Br)cc1)Nc1ccccc1C(=O)N1CCOCC1	5	3	1	97	5	9
O=C(COC(=O)c1cnccn1)Nc1ncc(Cl)cc1Cl	34*	-7	22	105	2	33
CCN(CC)CCN1CCn2c3c(c4cc(C)ccc42)CCCC31 (stereo unspecified)	36*	-13	10	72	2	46*
CC(C)(C)OC(=O)N1CCC(C(=O)N2CCC[C@H]2C(=O)O)CC1	3	-2	8	101	-4	-1
CCOC(=O)N1CC(=O)Nc2ccc(Br)cc2C1c1ccccc1 (stereo unspecified)	2	2	-1	91	106*	3
Cc1nc2ccccc2c2c1C(=O)N(c1ccc(C(=O)O)cc1)C2=O	1	1	2	173	-3	-5
CCOC(=O)C1=CN(Cc2cccc(F)c2)S(=O)(=O)N(C)C1CCc1ccccc1 (stereo unspecified)	x	x	x	89	x	x
CC(C)CN(C(=O)CCCSc1nc2ccccc2[nH]1)c1c(N)n(Cc2ccccc2)c(=O)[nH]c1=O	12	-11	22	87	-4	-4
CCOC(=O)c1c[nH]c(=O)c(Br)c1O	5	-3	6	106	4	-3
CCCCN1C2=C(C(=O)CCC2)C(c2ccc(Cl)c(Cl)c2)C2=C1c1ccccc1C2=O (stereo unspecified)	44*	-3	5	99	6	43*
CC1(OC(=O)C2CCCC2)C(=O)C=C2C=C(C3CC3)OC=C2C1=O (stereo unspecified)	50*	-12	44*	92	-2	42*
C[n+]1cccc(C2C(C#N)=C(N)Oc3c2ccc2ccccc32)c1 (stereo unspecified)	39*	-9	5	107	-2	30
COc1ccc(C2C(C(=O)c3ccco3)=C(O)C(=O)N2c2nnc(C)s2)cc1OC (stereo unspecified)	45*	-12	19	100	4	43*
CC(=O)Nc1ccc(OCC(=O)c2cc(C)ccc2C)cc1	-1	0	8	97	19*	0
COc1ccc(C(=O)C(C)OC(=O)CNC(=O)c2ccco2)cc1 (stereo unspecified)	x	x	0	94	1	x
CN(C)CCNC(=O)c1sc2nc(-c3ccccc3)cc(C(F)(F)F)c2c1N	1	6	-33	98	1	-9
Cc1nnc(SCC2=C(C(=O)O)N3C(=O)[C@@H](NC(=O)Cn4cnnn4)[C@H]3SC2)s1	9	2	4	113	77*!	2
COC(=O)Cn1c(C(F)(F)F)nc2ccccc21	-1	-2	-2	97	1	-2
COc1ccc(CNC(=O)C2CCCN(c3nn4c(=O)cc(C)nc4s3)C2)cc1 (stereo unspecified)	1	x	2	100	6	-4
SMILES	Bcl-xL primary	MEX-5 binding	GLD-1 RNA inh	Yeast superoxide	LANA-H2B inh	MCL1-BIM inh
O=C1NC(=Nc2ccccc2Cl)S/C1=C\c1cc([N+](=O)[O-])ccc1O	-42	-40*	-36	120	-9	-89
COc1ccc2c(c1O)-c1ccccc1CCN(C)C2	1	3	4	98	-2	0
CCc1noc(C)c1C(=O)N1CCCC(C(=O)c2ccc(OC)c(F)c2)C1 (stereo unspecified)	4	0	2	104	14*	12
Cc1nn(C)cc1C(C)NC(=O)c1cc(COc2c(F)cccc2F)on1 (stereo unspecified)	3	-1	8	98	-3	13
CC(C)N1CC=C2C(C#N)=C(N)C(C#N)(C#N)C(c3ccccc3)C2C1 (stereo unspecified)	117*	u	93*	85	+	128*
COc1ccc2[nH]c(C(=O)N3CCC(CO)(Cc4cccc(C(F)(F)F)c4)CC3)c(C)c2c1	0	0	-3	117	2	5
O=C(O)c1cc(O)c2c(c1)[C@H]([C@H]1c3cc(C(=O)O)cc(O)c3C(=O)c3c(O[C@@H]4O[C@H](CO)[C@@H](O)[C@H](O)[C@H]4O)cccc31)c1cccc(OC3O[C@H](CO)[C@@H](O)[C@H](O)[C@H]3O)c1C2=O (stereo partly specified)	94*	-98*	29	113	8	110*
N=c1c(C(=O)NC2CCCCC2)cc2c(=O)n3ccccc3nc2n1CCc1ccccc1	11	-26*	1	95	-8	7
Cc1ccccc1NCN1C(=O)C2CCC(C)(C1=O)C2(C)C (stereo unspecified)	2	-1	7	103	0	1
COc1cccc(-c2csc(N3CCN(C(=O)NC45CC6CC(CC(C6)C4)C5)CC3)n2)c1	-3	4	-9	79	-3	1
CC(C)(C)OC(=O)C[C@H]1C/C=C\C[C@@H](CC(=O)N(CCO)Cc2ccccc2)C(=O)N[C@@H](Cc2ccccc2)COC1=O	x	x	4	98	-3	x
O=C(c1cc(-c2ccc(F)cc2)nc2ccccc12)N1CCN(C2CCS(=O)(=O)C2)CC1 (stereo unspecified)	-7	x	-1	89	2	-6
NC(=O)COc1ccc(C2c3c(oc4ccccc4c3=O)C(=O)N2CC2CCCO2)cc1 (stereo unspecified)	5	-1	-3	90	197*	6
CC(=O)c1ccc(NC(=O)CCSCCC(=O)Nc2ccc(C(C)=O)cc2)cc1	0	0	-9	110	0	-9
COCCNC(=O)CCC(=O)NNc1nc2ccccc2c2nc(C)nn12	3	-45*	-4	123	1	-4
Nc1cc2c(cc1[N+](=O)[O-])OCCO2	-4	1	-5	88	1	1
N#Cc1ccccc1/C=N/Nc1nc(-c2ccccc2)c2cc(Cl)ccc2n1	4	2	1	91	55*	1
Cc1ccc(OCc2nnc(SCC(=O)CC(=O)Nc3ccccc3)o2)cc1	-11	-1	-7	86	17*	-5
Cc1ccc(NC(=O)c2ccc(N3CCCC3=O)cc2)cc1S(=O)(=O)N1CCCCC1	-3	x	5	88	0	0
COc1ccc(NC(=O)CSc2nc3sc(C)cc3c(=O)n2C)c(OC)c1	6	3	-5	91	16*	9
CCN(C[C@H]1N[C@@](Cc2ccccc2)(C(=O)OC)[C@H]2C(=O)N(C)C(=O)[C@@H]12)C(=O)COc1ccccc1	x	x	0	133	x	x
COc1ccc(C(=O)Nc2nc(-c3ccc([N+](=O)[O-])cc3)c(-c3ccccc3)s2)cc1	-1	-162*	0	101	-1	4
